Drawing on PubChem BioAssay, this text covers composite z-score and z-score for five molecules.

Calls of active or inactive are those of the source.

In test [1] the test system is Plasmodium falciparum Sir2 (PF13_0152, Sir2A). Put plainly: Plasmodium falciparum Sir2A binding compounds – biochemical, small-molecule microarray, 635 nm fluorescence, primary screen (AID 1098).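 Further: score merges spot fluorescence intensity with its signal-to-noise ratio.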 As to conditions: fluorescence 635 nm, higher = more signal.
The nature of test [2]: probe aDKK1 binding to arrayed compounds – biochemical, biotinylated probe, 635/667 nm fluorescence, primary screen (AID 1099).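 Further: score merges 667nm spot fluorescence with signal to noise across triplicate slides.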 Conditions: small-molecule microarray, higher = more signal.
Test [3] is described as follows: probe aCHRDL2 binding to arrayed compounds – biochemical, biotinylated probe, 635/667 nm fluorescence, primary screen (AID 1100). As to conditions: small-molecule microarray, higher = more signal.
Test [4] in a line: change in splice reporter luminescence, either direction, cell-based, HEK293, spliceosome inhibition project, primary screen (AID 1101).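 Further: HEK293 cells carrying a splicing-competent luciferase reporter gene; test concentration not given here.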 As to conditions: HEK293 splicing luciferase reporter, 24 h, higher = more signal, called active from +8 up or from −8 down.
In test [5] the target is Fibroblast growth factor 10 (Homo sapiens) (UniProt O15520). Put plainly: compounds binding fibroblast growth factor 10 – biochemical, small-molecule microarray, 635 nm fluorescence, primary screen (AID 1102). Conditions: FGF10 binding, fluorescence 635 nm, higher = more signal.
For test [6], the system named is glycogen synthase kinase-3 (GSK3A per assay name; protocol says GSK3B). Put plainly: compounds binding glycogen synthase kinase-3 – biochemical, small-molecule microarray, 635 nm fluorescence, GSK3A, primary screen (AID 1103). Further: the record names both GSK3A and GSK3B. As to conditions: fluorescence 635 nm, higher = more signal.
Test [7] addresses Epidermal growth factor receptor (Homo sapiens) (UniProt P00533). Put plainly: compounds binding epidermal growth factor receptor – biochemical, small-molecule microarray, 635 nm fluorescence, primary screen (AID 1104).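 Further: score merges 667 nm emission intensity with spot signal to noise over triplicate slides.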 As to conditions: EGFR binding, higher = more signal.
The target in test [8] is Follistatin-related protein 3 (Homo sapiens) (UniProt O95633). Put plainly: compounds binding follistatin-related protein 3 – biochemical, small-molecule microarray, 635 nm fluorescence, primary screen (AID 1105).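 Further: score merges emission near 667 nm and signal to noise per printed spot across three slides.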 As to conditions: FSTL3 binding, higher = more signal.
Test [9] deals with Dickkopf-related protein 1 (Homo sapiens) (UniProt O94907). Put plainly: small molecules binding DKK1 protein – biochemical, small-molecule microarray, 635 nm fluorescence scan, primary screen (AID 1106).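 Further: score merges emission near 667 nm with signal to noise over three replicate slides.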 Conditions: higher = more signal.
Test [10] has as its system Inhibin beta A chain (activin A). Put plainly: small molecules binding activin A – biochemical, small-molecule microarray, 635 nm fluorescence scan, primary screen (AID 1107).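 Further: mouse activin A protein probed at 4.33 µg/mL on printed slides; score merges bound-protein fluorescence near 667 nm with spot signal-to-noise.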 As to conditions: INHBA, higher = more signal.
The test system of test [11] is Human papillomavirus type 1a protein E7 (residues 44-93). Put plainly: small molecules binding HPV E7 44-93 – biochemical, small-molecule microarray, residues 44-93, 635 nm fluorescence, primary screen (AID 1108).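 Further: E7 fragment applied at 1 µg/mL in TBST for 1 h at 4 C; score combines spot fluorescence with its signal to noise ratio.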 As to conditions: fluorescence 635 nm, higher = more signal.
Test [12] in a line: hepatitis C replication reporter changes, two-sided – Huh7 cells, luciferase reporter, HCV replication inhibitor project, primary screen (AID 1109).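 Further: huh7 hepatoma cells harbouring a luciferase neomycin HCV replicon reporter; luciferase luminescence as measure of HCV replicon replication; test concentration not given here.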 As to conditions: Huh7 HCV replicon luciferase reporter, 48 h; higher = more signal. Background: In a reporter assay the amount or activity of a reporter protein is the signal.
Test [13] deals with Left-right determination factor 2 (Homo sapiens) (UniProt O00292). Put plainly: small molecules binding LEFTY2 protein – biochemical, small-molecule microarray, 635 nm fluorescence scan, primary screen (AID 1110). Conditions: higher = more signal.
Test [14] deals with Calmodulin-1 (Homo sapiens) (UniProt P0DP23). Put plainly: small molecules binding calmodulin-1 with EGTA – biochemical, small-molecule microarray, Cy5-labelled CALM1, profiling panel (AID 1111).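 Further: labelled calmodulin applied in Tris saline Tween buffer holding calcium plus EGTA and DTT.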 Conditions: Cy5-CALM1 binding fluorescence, higher = more signal.
Test [15] shares this target. Put plainly: small molecules binding Ca-loaded calmodulin-1 – biochemical, small-molecule microarray, Cy5-labelled CALM1, plus calcium, artefact control for SMM control-protein annotation, profiling panel (AID 1112).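 Further: score merges spot fluorescence with signal to noise from triplicate slides.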 As to conditions: Cy5-CALM1 binding fluorescence, higher = more signal.
Test [16] is described as follows: probe aWnt5a binding to arrayed compounds – biochemical, biotinylated probe, 635/667 nm fluorescence, primary screen (AID 1113).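 Further: score merges 667 nm fluorescence intensity with signal-to-noise per printed feature.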 As to conditions: small-molecule microarray, higher = more signal.
Test [17] can be described thus: probe aShh binding to arrayed compounds – biochemical, biotinylated probe, 635/667 nm fluorescence, primary screen (AID 1114).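 Further: probe is biotin-labelled aShh protein from a stem cell growth factor screen; measures binding of labelled protein to compounds printed on the slide; score merges feature fluorescence at 667 nm with signal-to-noise.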 Conditions: small-molecule microarray, higher = more signal.
The nature of test [18]: probe aNog binding to arrayed compounds – biochemical, biotinylated probe, 635/667 nm fluorescence, primary screen (AID 1115).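 Further: probe is biotinylated aNog protein used at 0.15 µg/mL for 1 h at 4 C; z-score combines 667 nm fluorescence of each spot with its signal to noise.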 As to conditions: small-molecule microarray, higher = more signal.
The target in test [19] is Torsin-1A-interacting protein 1 (Homo sapiens) (UniProt Q5JTV8). Put plainly: compound microarray binding of lysate hLAP1 – cell lysate, small-molecule microarray, COS7 lysate, 635/667 nm fluorescence, primary screen (AID 1116). As to conditions: 635 nm fluorescence, higher = more signal.
The target of test [20] is Alpha-bungarotoxin (Bungarus multicinctus) (UniProt P60615). Put plainly: compounds binding labelled alpha-BTX control protein – biochemical, small-molecule microarray, Alexa647 label, 635/667 nm fluorescence, artefact control for SMM control protein annotation, profiling panel (AID 1117). Conditions: alpha-BTX-A647 binding fluorescence, higher = more signal.
Chain of Alpha-bungarotoxin (Bungarus multicinctus) (P60615 whole entry, looked up): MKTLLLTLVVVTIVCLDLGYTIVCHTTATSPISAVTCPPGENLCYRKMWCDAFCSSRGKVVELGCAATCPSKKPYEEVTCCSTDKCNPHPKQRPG

Chain of Fibroblast growth factor 10 (Homo sapiens) (O15520 whole entry, looked up): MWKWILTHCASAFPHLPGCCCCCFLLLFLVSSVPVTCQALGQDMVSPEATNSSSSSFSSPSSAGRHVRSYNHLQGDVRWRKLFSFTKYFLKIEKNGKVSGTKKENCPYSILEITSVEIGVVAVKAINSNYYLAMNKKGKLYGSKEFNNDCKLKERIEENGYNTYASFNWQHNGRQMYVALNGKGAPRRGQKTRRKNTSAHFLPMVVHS
Chain of Epidermal growth factor receptor (Homo sapiens) (P00533 whole entry, looked up): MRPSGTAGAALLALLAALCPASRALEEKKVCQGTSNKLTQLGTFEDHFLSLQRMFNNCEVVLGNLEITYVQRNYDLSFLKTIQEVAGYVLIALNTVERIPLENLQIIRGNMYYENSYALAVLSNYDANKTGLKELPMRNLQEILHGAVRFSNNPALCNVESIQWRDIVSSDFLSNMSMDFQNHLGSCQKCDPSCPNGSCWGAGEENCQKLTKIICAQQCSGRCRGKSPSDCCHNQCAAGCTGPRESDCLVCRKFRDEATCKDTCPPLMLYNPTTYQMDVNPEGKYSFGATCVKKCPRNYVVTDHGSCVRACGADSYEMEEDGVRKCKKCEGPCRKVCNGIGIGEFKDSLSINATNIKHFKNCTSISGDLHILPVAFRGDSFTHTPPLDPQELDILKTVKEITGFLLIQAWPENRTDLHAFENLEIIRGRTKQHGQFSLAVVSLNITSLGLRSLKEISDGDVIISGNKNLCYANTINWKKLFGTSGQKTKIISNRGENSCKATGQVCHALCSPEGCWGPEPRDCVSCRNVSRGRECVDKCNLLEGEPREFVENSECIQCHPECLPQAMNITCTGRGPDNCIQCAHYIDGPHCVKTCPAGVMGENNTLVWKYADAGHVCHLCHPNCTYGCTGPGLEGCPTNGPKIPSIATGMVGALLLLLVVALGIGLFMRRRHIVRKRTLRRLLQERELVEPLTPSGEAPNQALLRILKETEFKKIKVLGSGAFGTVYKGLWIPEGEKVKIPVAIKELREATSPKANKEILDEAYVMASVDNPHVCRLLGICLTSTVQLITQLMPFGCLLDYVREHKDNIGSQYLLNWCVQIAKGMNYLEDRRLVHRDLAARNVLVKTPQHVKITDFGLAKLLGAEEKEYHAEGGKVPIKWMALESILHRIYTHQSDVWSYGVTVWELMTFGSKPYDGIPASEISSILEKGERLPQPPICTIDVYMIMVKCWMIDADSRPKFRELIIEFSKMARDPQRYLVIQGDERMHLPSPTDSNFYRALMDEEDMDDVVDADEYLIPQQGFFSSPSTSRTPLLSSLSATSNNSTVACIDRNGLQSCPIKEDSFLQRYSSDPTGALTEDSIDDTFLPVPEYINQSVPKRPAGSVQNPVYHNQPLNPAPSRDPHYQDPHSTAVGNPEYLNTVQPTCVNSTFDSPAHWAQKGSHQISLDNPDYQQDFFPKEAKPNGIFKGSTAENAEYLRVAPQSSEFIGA
Chain of Dickkopf-related protein 1 (Homo sapiens) (O94907 whole entry, looked up): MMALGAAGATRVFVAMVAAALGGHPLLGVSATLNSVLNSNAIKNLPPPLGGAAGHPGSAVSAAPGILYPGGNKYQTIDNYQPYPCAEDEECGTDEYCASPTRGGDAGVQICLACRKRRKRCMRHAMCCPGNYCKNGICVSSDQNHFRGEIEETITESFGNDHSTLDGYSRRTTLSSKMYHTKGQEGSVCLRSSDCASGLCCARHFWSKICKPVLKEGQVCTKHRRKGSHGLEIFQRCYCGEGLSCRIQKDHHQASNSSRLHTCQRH
Chain of Follistatin-related protein 3 (Homo sapiens) (O95633 whole entry, looked up): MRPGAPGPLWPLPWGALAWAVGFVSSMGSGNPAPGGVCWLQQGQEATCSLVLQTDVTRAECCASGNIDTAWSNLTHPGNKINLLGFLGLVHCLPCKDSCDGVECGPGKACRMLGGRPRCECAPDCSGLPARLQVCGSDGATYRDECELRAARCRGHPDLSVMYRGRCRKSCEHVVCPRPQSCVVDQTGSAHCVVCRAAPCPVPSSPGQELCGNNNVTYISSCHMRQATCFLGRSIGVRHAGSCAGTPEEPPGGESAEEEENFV
Chain of Torsin-1A-interacting protein 1 (Homo sapiens) (Q5JTV8 whole entry, looked up): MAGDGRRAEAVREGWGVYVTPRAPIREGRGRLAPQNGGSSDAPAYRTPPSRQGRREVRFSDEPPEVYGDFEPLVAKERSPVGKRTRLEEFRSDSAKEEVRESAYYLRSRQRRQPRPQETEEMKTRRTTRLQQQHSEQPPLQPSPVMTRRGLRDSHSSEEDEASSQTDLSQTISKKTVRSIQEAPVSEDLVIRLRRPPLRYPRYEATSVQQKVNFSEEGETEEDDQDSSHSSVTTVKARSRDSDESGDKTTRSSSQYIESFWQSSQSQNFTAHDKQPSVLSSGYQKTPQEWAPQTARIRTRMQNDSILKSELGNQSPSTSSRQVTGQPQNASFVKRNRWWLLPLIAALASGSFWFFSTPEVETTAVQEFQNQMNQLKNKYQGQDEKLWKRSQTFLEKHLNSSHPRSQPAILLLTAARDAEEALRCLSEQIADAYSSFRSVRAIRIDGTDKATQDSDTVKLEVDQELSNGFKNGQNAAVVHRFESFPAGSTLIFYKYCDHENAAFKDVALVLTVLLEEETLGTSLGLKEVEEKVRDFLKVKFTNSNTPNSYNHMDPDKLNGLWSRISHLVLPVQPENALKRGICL
Chain of Left-right determination factor 2 (Homo sapiens) (O00292 whole entry, looked up): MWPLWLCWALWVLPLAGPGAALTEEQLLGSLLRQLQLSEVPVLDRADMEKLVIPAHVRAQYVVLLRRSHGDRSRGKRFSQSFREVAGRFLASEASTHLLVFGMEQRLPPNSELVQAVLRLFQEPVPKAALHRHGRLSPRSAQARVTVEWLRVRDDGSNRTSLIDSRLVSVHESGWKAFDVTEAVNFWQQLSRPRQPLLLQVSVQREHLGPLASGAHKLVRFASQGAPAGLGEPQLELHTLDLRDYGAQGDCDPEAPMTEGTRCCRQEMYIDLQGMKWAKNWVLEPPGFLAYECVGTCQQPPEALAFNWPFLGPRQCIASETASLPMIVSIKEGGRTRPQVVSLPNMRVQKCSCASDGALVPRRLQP

For `COc1cc(CO)cc(I)c1O[C@H]1C=C(C(=O)NCCO)C[C@@H](N(CC2CCCCC2)C(=O)c2ccc(C(F)(F)F)cc2)[C@@H]1O`, the composite z-score is 0.199 in [1]; -0.267 in [2]; -0.49 in test [3]; 0.626 in test [5]; 0.0722 in test [6]; 0.515 in [7]. For the same molecule, the composite z-score in test [8] worked out at 0.483; in test [9], 0.521; in [10], 0.0031; in [11] it was 1.15; in test [13] it was 0.402; in test [14], 0.0208. In addition, the composite z-score was -0.21 in [15]; -0.087 in test [16]; -0.2 in [17]; -0.144 in [18]; 0.465 in [19]; -0.8 in [20]. Also, the z-score in test [4] was -0.0436 (inactive); in test [12] it was -1.54.
Take `O=C(O)[C@]1(Cc2ccccc2)N=C(c2ccc(OCCCO)cc2)O[C@@H]1c1ccccc1`: the composite z-score in test [1] is 0.122; in test [2], 0.568; in [3], 0.926; in test [5] it was -0.74; in [6], -1.23; in test [7], -0.856. Further, the composite z-score in [8] is -1.07; in test [9], -1.16; in test [10], 0.848; in test [11] it was -0.218; in test [13], -0.539; in test [14], -0.201. For the same molecule, the composite z-score in test [15] was 0.206; in test [16] it was -0.128; in test [17] it was 0.0893; in test [18], 0.306; in [19] it was -0.499; in test [20], -0.905. Moreover, the z-score was 0.771 (inactive) in test [4] and 0.398 in [12].
As for `C=CCN1C(=O)[C@@]2(O[C@@H](CCn3cc([C@H](O)c4ccccc4)nn3)[C@H]([Si](C)(C)c3ccc(OC)cc3)[C@H]2C)c2ccccc21`, the composite z-score in [1] was 1.52; in test [2], -0.0203; in test [3], 0.0047; in test [5], 0.756; in test [6], 0.658; in test [7], 0.32. Moreover, the composite z-score was 1.19 in test [8]; 0.694 in test [9]; 0.0239 in test [10]; 0.733 in test [11]; 0.245 in test [13]; 0.134 in [14]. In addition, the composite z-score in test [15] is -0.506; in test [16], 0.0973; in test [17] it was -0.0769; in [18], 0.0308; in test [19], 0.676; in test [20], 1.21. In addition, the z-score in test [4] is -0.56 (inactive); in [12] it was -3.04.
On to `CN(C)CCCNC(=O)[C@@H]1c2ccccc2C(=O)N(Cc2ccc(OC(F)(F)F)cc2)[C@H]1c1ccc(CO)cc1`, for which the composite z-score was 1.33 in [1]; -0.115 in test [2]; 0.56 in test [3]; 0.0228 in test [5]; 0.887 in [6]; -0.617 in test [7]. Besides, the composite z-score was 0.351 in test [8]; 0.0558 in test [9]; 0.561 in test [10]; 1.35 in [11]; -0.0765 in [13]; -0.226 in test [14]. Also, the composite z-score in test [15] was -0.919; in test [16], 0.0003; in [17], 0.0278; in test [18], -0.309; in [19], 0.724; in test [20], 0.243. For the same molecule, the z-score in [4] is 0.0681 (inactive); in [12], -2.08.
Regarding `CCOC(=O)[C@@H]1[C@@H]2C(=O)N(CC)C(=O)[C@@H]2C[C@@H]1Sc1ccccc1`, the composite z-score in test [1] was determined as 0.667; in test [2], 0.19; in test [3], 0.0774; in test [5], 0.448; in test [6], 0.177; in [7], 0.169. Also, the composite z-score in [8] was 0.446; in test [9] it was -0.174; in [10], 0.0622; in [11], 1.35; in test [13], 0.0952; in [14], 0.414. In addition, the composite z-score in test [15] was found to be 0.163; in test [16], 0.0357; in test [17], 0.131; in test [18], 0.266; in test [19], 0.706; in test [20], 1.27. For the same molecule, the figures for the z-score in test [4] and in test [12] were 1.33 (inactive) and -1.33, respectively.
